Source: PubChem BioAssay (NCI)
Several values for one entry are separate records, joined by “and”; a condition that tells them apart may be missing. Equal entries are not always repeated. About 83,000 compounds went through this panel and 20% of them were active in at least one assay; those are over-represented in the sample as a whole.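 Step 1: grow cells in 96-well plates. Step 2: add test compound at a single concentration. Step 3: incubate 48 h. Step 4: record percent growth.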 Activity calls are given as the source filed them. Rule for the calls: active = growth percent below 10; inactive = the rest.

test system: MDA-MB-468 breast; assay: NCI-60 one-dose screen, 48 h (100 = growth as untreated, 0 = no growth, -100 = all killed); conditions: 10 µM unless noted

| Compound | growth |
| --- | --- |
| N#Cc1c2c(c(N)[nH]c1=O)C(=O)NC2(O)c1ccccc1 (stereo not given) | 104% (inactive) |
| N=C(N)c1ccc(-c2ccc(-c3cc(Cl)cc(Cl)c3)s2)s1 | -63.4% (active) |
| COc1ccc(-c2cc(-c3ccc(Cl)cc3)nc(SCCCC(=O)NO)n2)cc1 | -56.2% (active) |
| Cn1cc(-c2ccc3ncc(-c4ccc(CC(=O)Nc5cc(C(C)(C)C)nn5C)cc4)cc3c2)cn1 | -2.1% [30 µM] (active) |
| CCN(CC)Cc1cc(Nc2cc(C(F)(F)F)c(C#N)c3nc4ccccc4n23)ccc1O | -0.969% (active) |
| C=CCOC(=O)C1=C(C)NC2=C(C(=O)CCC2)C1c1ccc(F)cc1 (stereo not given) | 92.3% (inactive) |
| C[C@]12CC[C@@H]3c4ccc(OCC(=O)O)cc4CC[C@H]3[C@@H]1CCC2=O | 113% (inactive) |
| O=C(CN1CCN(c2ccc(Cl)cc2)CC1)N1CCN(c2nnc(-c3ccccc3)c(-c3ccccc3)n2)CC1 | 35.1% (inactive) |
| CC1CCCC(=O)O1 (stereo not given) | 97.4% (inactive) and 97.3% (inactive) |
| O=S1SC(c2ccccc2)=NN1c1cc(F)cc(F)c1 (stereo not given) | 44.4% (inactive) |
| COc1ccc(C(=O)N/N=C/c2cc(C(F)(F)F)ccc2Cl)cc1 | 53.2% (inactive) |
| COc1ccc2c(c1)c(-c1nn3c(=O)cc(-c4ccccc4)nc3s1)cn2C | 20.1% (inactive) |
| O=C1C=CC(=O)N1c1ccccn1 | 114% (inactive) |
| Cc1nn(-c2ccccc2)c2nc3c(nc12)C1=NCCN1C(c1ccc(Cl)cc1)N3 (stereo not given) | 48.2% (inactive) |
| FC(F)(F)c1ccc(-c2nc(-c3nc4cc(Cl)c(Cl)cc4[nH]3)c3ccccn23)cc1 | 41.9% (inactive) |
| CN(C)C(=O)c1cc2cnc(Nc3ccc(-c4csc5c(=S)cc(N6CCOCC6)oc45)cc3)nc2n1C1CCCC1 | 1.46% (active) |
| CC(=O)c1ccc(Nc2nc(Cl)nc(Oc3c(Cl)cccc3Cl)n2)cc1 | 93.3% (inactive) |
| O=c1[nH]c(-c2cn(-c3ccc(Cl)cc3)nn2)nc2ccccc12 | 77.1% (inactive) |
| Fc1ccc(CNc2c3ccccc3nc3ccccc23)cc1F | -10.7% (active) |
| CCC1C(=O)COC1=O (stereo not given) | 103% (inactive) |

| Compound | growth |
| --- | --- |
| Cc1ccc2cnc(N)c(C#Cc3cc(C(=O)Nc4ccc(CN5CCN(C)CC5)c(C(F)(F)F)c4)cnc3C)c2c1 | 15.5% (inactive) |
| O=C(Nc1nc(-c2ccccc2)cs1)c1cc(O)c(O)c(O)c1 | 46.3% (inactive) |
| COc1cc(OC)cc(C2C3=C(COC3=O)Nc3cc(OC)ccc32)c1 (stereo not given) | -8.19% (active) |
| Cc1ccc(S(=O)(=O)NCCNc2nc(Nc3ccc(N4CCN(C)CC4)cc3)nc3ccsc23)cc1 | 94.1% (inactive) |
| N#Cc1ccc(NC(=O)Nc2cccc(C#N)c2)cc1 | 46.5% (inactive) |
| COc1cc(/C=C/C(=O)/C=C/c2cc(OC)c3c(c2)OCO3)cc2c1OCO2 | 76.2% (inactive) |
| COC(=O)/C(CCC=C(C)C)=C1\[C@@H](OC(C)=O)C[C@@]2(C)[C@H]1C[C@@H](O)[C@H]1[C@@]3(C)CC[C@H](NCCN)[C@@H](C)[C@@H]3CC[C@@]12C | 58.6% (inactive) |
| CCOC(=O)C(=Cc1ccccc1F)C(=O)OCC | 76.7% (inactive) |
| COc1ccc(C2CC(c3cccc(OCCCCOc4cccc(C5=NOC(c6ccc(OC)cc6)C5)c4)c3)=NO2)cc1 (stereo not given) | 112% (inactive) |
| CSc1nc2nc3c(nc2c(=O)n1C)C(=O)c1ccccc1C3=O | -58.4% (active) |
| CCOC(=O)c1sc(/N=C2\NC(=O)/C(=C/c3ccc(N4CCN(C)CC4)cc3)S2)nc1C | 111% (inactive) |
| O=C(Cc1ccc(/C=C/C(=O)c2ncc[nH]2)cc1)Nc1cc(C(F)(F)F)cc(C(F)(F)F)c1 | 65.3% (inactive) |
| CCc1ccc(CCC(=O)Nc2ncc(Cc3ccc(Cl)cc3)s2)o1 | 0.812% (active) |
| O=[N+]([O-])c1ccc(NC(=S)N/N=C/c2cc3ccccc3n3nnnc23)cc1 | 61.7% (inactive) |
| C=C(c1ccc(C(=O)O)cc1)c1cc2c(cc1C)C(C)(C)CCC2(C)C | 109% (inactive) and 103% (inactive) |
| Nc1nc(N)c2c(n1)NC(c1ccc(C(F)(F)F)cc1)CC(c1ccc(Nc3nc(NCCO)nc(N4CCOCC4)n3)cc1)=N2 (stereo not given) | 68.3% (inactive) |
| COc1cc(-c2nn(C(C)(C)C)cc2-c2ccnc(NCCCNS(=O)(=O)c3cccc(F)c3)n2)ccc1Cl | 77.8% (inactive) |
| NS(=O)(=O)c1ccc(Nc2nc(N/N=C/c3ccc(C(F)(F)F)cc3)nc(Nc3ccccc3)n2)cc1 | 34.3% (inactive) |
| CCCCOc1nc2ccc(C)cc2cc1/C=C/C(=O)/C=C/c1ccc2c(c1)OCO2 | 95.9% (inactive) |
| CCN(CC)c1ccc2nc3c4ccccc4c(=O)cc-3n(-c3ccccc3)c2c1 | -17.5% (active) |
